Laboratory results as given in PubChem BioAssay AID1347431 (National Center for Advancing Translational Sciences (NCATS), 2020).
In all, about 1,200 compounds went through this assay and fewer than 10 were called active. Calls come from the whole dose curve; as a rule, active = well fitted curve in the direction sought with a large enough effect; inconclusive = small, poorly fitted or top-dose-only effect, or another doubt; inactive = no such curve, though single readings can be large or run the other way. Not all results are given here.

Assay: Confirmatory qHTS assay for inhibitors of Activation Induced Cytidine Deaminase (AID): UDG signals
Details: UDG coupled enzyme activity counter-screen; series mostly up to 115 µM
Source text: Assay Provider (PI) Patricia Gearhart Ph.D.
National Institute on Aging
National Institute of Health (NIH), Bethesda, MD
Assay Provider (PI) Rahul Kohli Ph.D.
Perelman School of Medicine
University of Pennsylvania, Philadelphia, PA
Activation-Induced Deaminase (AID) is a cytosine deaminase which converts cytosine into uracil within stretches of ssDNA. The presence of uracil in DNA initiates a cascade of mutagenic DNA repair to introduce point mutations and DNA double strand breaks. Specific targeting of AID to the immunoglobulin heavy chain loci (Igh) promotes mutagenesis in the antibody variable region for somatic hypermutation (SHM) or switch regions leading to class switch recombination (CSR). However, AID also plays a role in accumulating unnecessary mutations across the genome. Mis-targeting of AID results in the initiation of tumor development and leads to greater drug resistance among cancer cells when continually expressed. To identify an AID inhibitor, a small molecule library will be screened in collaboration with NCATS core facility at NIH. To confirm biological function, inhibitors will be examined in an in vitro murine B-cell activation assay and subsequent secondary validation screens. Top molecules will be further screened to identify inhibitory efficacy against a wild type primary splenocytes assay. Using these approaches, we hope to identify a small molecule with great efficacy and low toxicity for use as a molecular probe to further characterize AID's intricacies, or even as a therapeutic.
A FRET based analysis of cytosine deamination, was developed to identify potential inhibitors of AID catalytic activity. This screen has two signal output, Read 1 evaluates the AID inhibition response. The second readout (Read 2) evaluates UDG response and is uses as a counterscreen to exclude false positive inhibitors. Inhibition in AID and inactivity in the UDG signal is the desired outcome for this assay.
SEQUENCE No. (e.g., 1, 2, 3, etc.); […] (e.g., Cells, Incubation, Reagent, etc.); VALUE; DESCRIPTION
1a; Reagent; 3 uL; [4/3x] 1 uM AID/2.67 U/mL UDG
1b; Reagent; 3 uL; 2 U/mL UDG
1c; Reagent; 3 uL; 1 uM AID
2a; Compound; 46 nL; Follow-up plates (0.64 uM - 10 mM)
2b; Control; 46 nL; ATA ([…] - 10 mM)
3; Time; 10 min; incubation at room temperature
5; Time; 4 hr; incubation at room temperature
6; Reagent; 4 uL; [2x] 250 mM NaOH
7; Time; 15 sec; centrifuge at 1000 rpm
8; Time; 30 min; incubation at room temperature
9a; Detection; fluorescence (Read 1: AID); EnVision (PerkinElmer) plate reader, 540 excitation and 590 emission filters
9b; Detection; fluorescence (Read 2: UDG); EnVision (PerkinElmer) plate reader, 560 excitation and 665 emission filters
NOTES (numbers refer to sequence above)
1a; Reagents were dispensed in a medium-binding black solid-bottom Greiner plates (789176F) using a BioRptr liquid dispenser. Dispense 3 uL of [4/3x] 1 uM AID (provided by Kohli lab) and [4/3x] 2 U/mL UDG (NEB M0280L) into columns 1, 2, 5 to 48.
1b; Dispense 3 uL of [4/3x] 2 U/mL UDG into column 3.
1c; Dispense 3 uL of [4/3x] 1 uM AID into column 4.
2a; Compound (7-points [uM]: 0.64; 3.2; 16; 80; 400; 2,000; 10,000; […]) double pin-transferred (Dip Factor = 2) using the Kalypsys (Wako USA) pintool equipped with a 1536 pinhead for a final concentration range of 7.32 nM - 114 uM.
2b; 10 mM Aurintricarboxylic Acid (Sigma A1895) (ATA, 8-point, n = 2, 1:2.5 dilution in column 2) double pin-transferred (Dip Factor = 2) using the Kalypsys (Wako USA) pintool equipped with a 1536 pinhead for a [final] range of 186 nM - 114 uM.
3; Room temperature incubation.
4; Dispense 1 uL of substrate mixture from the Kohli lab [4x] […] DJC20 and [4x] 250 nM DJC23 into columns 1 to 48 .
5; Room temperature incubation.
6; Dispense 4 uL of substrate mixture [2x] 250 mM NaOH into columns 1 to 48.
7; Centrifugation step to remove bubbles.
8; Room temperature incubation
9a; Fluorescence signal (column label AID) was read using the EnVision plate reader. […]

| SMILES | outcome |
| --- | --- |
| CCCCn1c(-c2ccc(C)cc2)c(C)n2c3c(=O)n(C)c(=O)n(C)c3nc12 | inactive |
| COc1ccccc1CC(=O)Nc1ccc2nc(Nc3cccc(C(F)(F)F)c3)cc(C)c2c1 | inactive |
| CC1CCCCN1CCNC(=O)c1ccc(Cn2c(SCc3ccccc3)nc3cccnc32)cc1 (centres undefined) | inactive |
| CC(C)CCN(Cc1ccco1)C(=O)c1cc2c(s1)-c1ccccc1OC2 | inactive |
| CCC(C)c1ccc(OCC(=O)Nc2cccc(-c3nc4ncccc4o3)c2)cc1 (centres undefined) | inactive |
| CCc1ccc(NC(=O)c2cc(C(C)=O)n3ccccc23)cc1 | inactive |
| CCc1ccc2oc(C(=O)NCC(c3ccc(Cl)cc3)N3CCOCC3)c(C)c2c1 (centres undefined) | inactive |
| COc1ccc(N(C)C(=O)c2cc3c(s2)-c2ccccc2OC3)cc1 | inactive |
| COc1ccc(C2CC(=O)N3CN(C4CCCCC4)CSC3=C2C#N)c(OC)c1 (centres undefined) | inactive |
| CCn1cc2nc(SCc3cccc(C(F)(F)F)c3)n(Cc3ccc(C)cc3)c(=O)c2n1 | inactive |
| Cc1ccc(-n2ncc(C(=O)N3CCN(Cc4ccccc4)CC3)c2C2CCN(C(=O)OC(C)(C)C)CC2)c(C)c1 | inactive |
| CCn1cc(S(=O)(=O)c2ccc(Cl)cc2)c(=O)c2cc(F)c(N3CCOCC3)cc21 | inactive |
| Cc1ccc(-n2c(=O)c3oc4ccccc4c3n(Cc3cccc(F)c3)c2=O)cc1C | inactive |
| O=C(c1cccn1-c1nnc(N2CCCCC2)s1)N1CCN(c2ccc(Cl)cc2)CC1 | inactive |
| Cc1ccc(Cl)cc1N1CCN(C(=O)c2ccc3c(c2)N(Cc2ccccc2)CCS3)CC1 | inactive |
| COc1ccc(-c2coc3c2c(C)cc2oc(=O)c(CC(=O)O)c(C)c23)cc1 | inactive |
| CCCc1cc(=O)n2[nH]c(NC(=O)c3ccc(C(C)(C)C)cc3)nc2n1 | inactive |
| Cc1ccccc1C(=O)Nc1ccc(C(=O)OCc2cc(=O)n3c4c(sc3n2)CCCC4)cc1 | inactive |
| Cc1ccc2c(C)c(C(=O)NCC(c3ccc(Cl)cc3)N3CCOCC3)oc2c1 (centres undefined) | inactive |
| CCOC(=O)c1c(C)oc2nc(C)nc(N3CCN(c4ccccc4F)CC3)c12 | inactive |

| SMILES | outcome |
| --- | --- |
| CCN(CC)C(=O)c1ccc2c(c1)N(Cc1c(F)cccc1Cl)C(=O)c1ccccc1S2 | inactive |
| COc1ccc(-c2nn3c(-c4ccccc4C)nnc3c3ccccc23)cc1 | inactive |
| COc1ccc(CCNC(=O)CSc2cn(CCNC(=O)c3cccc(C(F)(F)F)c3)c3ccccc23)cc1OC | inactive |
| CCOCCCn1c(=N)c(C(=O)NC(C)c2ccccc2)cc2c(=O)n3cccc(C)c3nc21 (centres undefined) | inactive |
| COc1ccc(CNc2oc(-c3ccc(COc4ccccc4C)o3)nc2C#N)cc1 | inactive |
| Cc1ccc(Cl)cc1N(C)C(=O)c1sc2nc3n(c(=O)c2c1C)CCCC3 | inactive |
| COc1cc2c(=O)c(S(=O)(=O)c3ccc(C)cc3)cn(Cc3cccc(C)c3)c2cc1OC | inactive |
| O=C(Nc1cc(-c2ccccc2)sc1C(=O)O)c1cccc(F)c1 | inactive |
| C=Cc1ccc(CN2C(=O)N(c3ccc(C)c(C)c3)S(=O)(=O)c3ccccc32)cc1 | inactive |
| O=S(=O)(NCCc1nnc2ccc(SCc3ccc(Cl)cc3Cl)nn12)c1ccccc1 | inactive |
| COc1ccc(-c2cc3ncc(C(=O)c4cc([N+](=O)[O-])ccc4O)cn3n2)cc1 | inactive |
| Cc1c(C(=O)N(C)c2ccccc2)sc2nc(-c3ccc(F)cc3)cn12 | inactive |
| CCOc1ccc2nc(Cl)c(C3CC(c4ccc(C)cc4)=NN3C(=O)CCC(=O)O)cc2c1 (centres undefined) | inactive |
| COc1ccccc1-c1nn(CCC(=O)Nc2ccc(C)cc2)c2nc(C)cc(C)c12 | inactive |
| Cc1ccc(C)c(N2CCN(C(=O)c3cnn(C(C)(C)C)c3C3CCN(C(=O)OC(C)(C)C)CC3)CC2)c1 | inactive |
| COc1cc2c(cc1OC)C(COc1ccc(F)cc1)N(C(=O)c1cccc(F)c1)CC2 (centres undefined) | inactive |
| COc1ccc(OC)c(NC(=O)Cn2c(=O)cc(-c3ccccc3)c3c(C)nn(C)c32)c1 | inactive |
| Cc1nc2c(C(=O)NCc3ccccc3)c[nH]n2c(=O)c1Cc1ccccc1Cl | inactive |
| CCCCCSc1nnc2c(n1)OC(CC)Nc1ccc(Br)cc1-2 (centres undefined) | inactive |
| CCCCN(CCCC)C(=O)c1cc2c(=O)n3cccc(C)c3nc2s1 | inactive |

| SMILES | outcome |
| --- | --- |
| CCOc1ccc(C(=O)/C=C/c2cn(CC(O)CN3CCCCCC3)c3ccccc23)cc1 (centres undefined) | inactive |
| CCCc1nc2ccccc2n2c(-c3ccccc3)c3c(=O)n(C)c(=O)n(C)c3c12 | inactive |
| CCCN1CCN(CCCNC(=O)c2cc3c(Cl)nc4ccccc4c3s2)CC1 | inactive |
| COc1ccc(CSc2nc3ccncc3n2Cc2nc(-c3ccc(OC)c(OC)c3)oc2C)cc1 | inactive |
| COc1ccc(Cn2cc(C(=O)c3ccc(C)c(C)c3)c(=O)c3ccccc32)cc1 | inactive |
| Cc1ccccc1NC(=O)c1c(NC(=O)C(F)(F)F)sc2c1CCCCC2 | inactive |
| O=S1(=O)c2ccccc2N(Cc2ccc(Cl)cc2)c2ccccc21 | inactive |
| Cc1cccc(Cn2c(SCc3ccc(C(=O)N4CCCCCC4)cc3)nc3ccncc32)c1 | inactive |
| COCCc1nn2c(=O)cc(COC(=O)c3ccc(C(C)(C)C)cc3)nc2s1 | inactive |
| CCN(c1cccc(C)c1)S(=O)(=O)c1nnc(NC(=O)c2ccccc2Cl)s1 | inactive |
| COc1ccccc1N1CCN(C(=O)c2cc3c(-c4ccccc4F)nn(C)c3s2)CC1 | inactive |
| CCOc1cccc(C(=O)N(Cc2ccc(F)cc2)Cc2ccco2)c1 | inactive |
| CCOc1ccc(CCNc2ncnc3onc(-c4ccc(Cl)cc4)c23)cc1OCC | inactive |
| Cc1cc(OCCCSc2nc(-c3ccc(C(C)(C)C)cc3)nc3cc(=O)[nH]n23)ccc1Cl | inactive |
| CCOc1ccc(Nc2c(S(=O)(=O)c3ccc(C)cc3)cnc3ccc(OC)cc23)cc1 | inactive |
| CCn1cc2nc(SCc3cccc(C(F)(F)F)c3)n(CCc3ccccc3)c(=O)c2n1 | inactive |
| CCCCOc1ccc(C(=O)Nc2ccc(S(=O)(=O)Nc3nc(C)cc(C)n3)cc2)cc1 | inactive |
| O=C(O)c1c(-c2ccccc2)oc2ccc(OCc3c(F)cccc3Cl)cc12 | inactive |
| O=C1c2ccccc2C(=O)C1(c1ccccc1)N1CCN(c2cccc(C(F)(F)F)c2)CC1 | inactive |
